Reference: PubChem BioAssay (NCATS)
Results filed as inconclusive are left out. Activity calls are given as the source filed them. Calls come from the whole dose curve; as a rule, active = well fitted curve in the direction sought with a large enough effect; inconclusive = small, poorly fitted or top-dose-only effect, or another doubt; inactive = no such curve, though single readings can be large; an effect the other way counts as inactive or inconclusive.

How the values were obtained:
NIH3T3 = assay: qHTS assay to identify novel small-molecules to repurpose for Merkel cell carcinoma treatment (AID 1296009); details: MCC and control cell lines, CellTiter-Glo viability, 72 h; at 44.8 µM (top of the series) unless noted; note: nearly all actives have a fitted effect of over 60% in size
How it was run: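 Cells were incubated with compound for 72 hr at 37 degree celsius before CellTiter-Glo addition. Luminescence was normalized with no-cell wells as full cytotoxicity and DMSO as baseline.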

C33A = assay: Primary qHTS to identify gynecologic anti-cancer compounds using libraries of approved drugs and bioactive compounds (AID 1345084); details: Gynecologic cancer cell panel viability, ATPlite luminescence, 48 h; series mostly up to 57.5 µM; note: nearly all actives have a fitted effect of over 55% in size
How it was run: (§1)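 Cells, 1,000 per well, plated 16 h, then exposed 48 h at 37 C to compounds. Viability by ATPlite luminescence after 15 min at room temperature.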

CAOV3 = assay: as above; details: Gynecologic cancer cell panel viability, ATPlite luminescence, 48 h; series mostly up to 57.5 µM
How it was run: as §1

CASKI = assay: as above; details: Gynecologic cancer cell panel viability, ATPlite luminescence, 48 h; series mostly up to 57.5 µM
How it was run: as §1

Es-2 = assay: as above; details: Gynecologic cancer cell panel viability, ATPlite luminescence, 48 h; series mostly up to 57.5 µM
How it was run: as §1

HeLa = assay: as above; details: Gynecologic cancer cell panel viability, ATPlite luminescence, 48 h; series mostly up to 57.5 µM
How it was run: as §1

Hek293T = assay: as above; details: Gynecologic cancer cell panel viability, ATPlite luminescence, 48 h, control line for the selectivity index; series mostly up to 57.5 µM
How it was run: as §1

JEG-3 = assay: as above; details: Gynecologic cancer cell panel viability, ATPlite luminescence, 48 h; series mostly up to 57.5 µM
How it was run: as §1

OV90 = assay: as above; details: Gynecologic cancer cell panel viability, ATPlite luminescence, 48 h; series mostly up to 57.5 µM
How it was run: as §1

PA-1 = assay: as above; details: Gynecologic cancer cell panel viability, ATPlite luminescence, 48 h; series mostly up to 57.5 µM
How it was run: as §1

SKOV3 = assay: as above; details: Gynecologic cancer cell panel viability, ATPlite luminescence, 48 h; series mostly up to 57.5 µM
How it was run: as §1

Tov-21-G = assay: as above; details: Gynecologic cancer cell panel viability, ATPlite luminescence, 48 h; series mostly up to 57.5 µM
How it was run: as §1

Tov112D = assay: as above; details: Gynecologic cancer cell panel viability, ATPlite luminescence, 48 h; series mostly up to 57.5 µM
How it was run: as §1

Measured: Potency

CC1(O)CC(O)C2C(C(=O)O)=COC(OC3OC(CO)C(O)C(O)C3OC(=O)/C=C/c3ccc(O)cc3)C21 (stereo unspecified)
inactive: NIH3T3 inactive [at 17.4 µM] | C33A | CAOV3 | CASKI | Es-2 | HeLa | Hek293T | JEG-3 | OV90 | PA-1 | SKOV3 | Tov-21-G | Tov112D

COC(=O)c1c(CC=C(C)C)c(OC2OC(CO)C(O)C(O)C2O)c2ccccc2c1OC1OC(CO)C(O)C(O)C1O (stereo unspecified)
inactive: NIH3T3 inactive [at 17.4 µM] | C33A | CAOV3 | CASKI | Es-2 | HeLa | Hek293T | JEG-3 | OV90 | PA-1 | SKOV3 | Tov-21-G | Tov112D

CC1(C)CC[C@]2(C(=O)O)CC[C@]3(C)C(=CCC4[C@@]5(C)CC[C@H](O[C@@H]6O[C@H](C(=O)O)[C@@H](O)[C@H](O)[C@H]6O)C(C)(C)C5CC[C@]43C)C2C1 (stereo partly specified)
inactive: NIH3T3 inactive [at 17.4 µM] | C33A | CAOV3 | CASKI | Es-2 | HeLa | Hek293T | JEG-3 | OV90 | PA-1 | SKOV3 | Tov-21-G | Tov112D

COc1ccc(CC(=O)NCc2ccccc2-c2ccccc2C(=O)NCCc2cccnc2)cc1
inactive: all assays above

CC12CC(O)C(O)C=C1c1cc(O)cc(O)c1C(=O)O2 (stereo unspecified)
inactive: all assays above

C=C(C)C(O)COc1ccc(CC(=O)O)cc1 (stereo unspecified)
inactive: all assays above

COC(=O)C1=COC(O[C@@H]2O[C@H](CO)[C@@H](O)[C@H](O)[C@H]2O)/C(=C\COC(=O)/C=C/c2ccccc2)C1CC(=O)OCCc1ccc(O)cc1 (stereo partly specified)
inactive: NIH3T3 inactive [at 17.4 µM] | C33A | CAOV3 | CASKI | Es-2 | HeLa | Hek293T | JEG-3 | OV90 | PA-1 | SKOV3 | Tov-21-G | Tov112D

Cc1ccc(Cl)cc1N(CC(=O)Nc1c(F)cccc1F)S(C)(=O)=O
inactive: all assays above

CC(=O)N[C@H](Cc1c[nH]c2ccccc12)C(=O)OCc1cc(C(F)(F)F)cc(C(F)(F)F)c1
inactive: all assays above

CC1=CCC[C@@H]2[C@](CCc3ccoc3)(C(=O)O)[C@H](C)CC[C@@]12C
inactive: all assays above

CC1(C)C[C@H](O)C[C@@]2(C)[C@H]1[C@H](O)C=C1COC(=O)[C@@]12O
inactive: all assays above

CC1=C2CC(O)(C(C)(C)O)C(O[C@@H]3O[C@H](CO)[C@@H](O)[C@H](O)[C@H]3O)CC(C)C2CC1=O (stereo partly specified)
inactive: NIH3T3 inactive [at 17.4 µM] | C33A | CAOV3 | CASKI | Es-2 | HeLa | Hek293T | JEG-3 | OV90 | PA-1 | SKOV3 | Tov-21-G | Tov112D
